# In PubChem BioAssay:
# Activity calls are given as the source filed them. No rule for the calls is given here.
# Tests used:
# [1] = compounds altering circadian rhythm period length – cell-based, LOPAC library, luminescence reporter (AID 2774); conditions: circadian reporter cells, at 7 µM, actives lie on both sides;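 also: values are relative to mean of DMSO wells on each plate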
# [2] = compounds altering viability of human ES cells (AID 493140); conditions: human embryonic stem cell survival screen; active compounds read high;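 also: cells exposed to compounds for four days before counting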
# [3] = chitosan synthesis blockers in C. neoformans – flow cytometry, Cibacron Brilliant Red staining (AID 1347148); conditions: Cryptococcus neoformans chitosan, active compounds read low; at 10 µM unless noted;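 also: compound exposure lasted three days at 37 degrees C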
# [4] = blockers of cellular phospholipid synthesis – cell-based, LOPAC library, screen 4, primary screen (AID 1347384); conditions: animal cells, phospholipid biosynthesis inhibition screen; at 10 µM
SMILES,period change [1],survival [2],fold fluorescence [3],outcome [4]
Oc1cc(O)cc(/C=C/c2ccc(O)c(O)c2)c1,-0.07 h (inactive),27.6 (inactive),4.54 [at 204.7 µM] (inactive),inactive
N#CC(=C(/N)Sc1ccccc1N)/C(C#N)=C(\N)Sc1ccccc1N,–,104 (inactive),5.14 [at 131.4 µM] (inactive),–
CCCC[C@@H](C=O)NC(=O)[C@H](CC(C)C)NC(=O)OCc1ccccc1,–,–,5.15 [at 137.9 µM] (inactive),–
Clc1ccc(-c2nc3sccn3c2/C=N/OCc2ccc(Cl)c(Cl)c2)cc1,–,–,3.64 [at 114.5 µM] (inactive),–
O=C1c2ccccc2-c2n[nH]c3cccc1c23,1.23 h (active),97.1 (inactive),20.5 [at 227 µM] (inactive),inactive
N#C/C(=C\c1ccc(O)c(O)c1)C(=O)NCc1ccccc1,0.01 h (inactive),133 (inactive),6.89 [at 169.9 µM] (inactive),–
COc1cc2c(cc1O)CC[C@@H]1[C@@H]2CC[C@]2(C)[C@@H](O)CC[C@@H]12,-1.4 h (active),–,–,inactive
Cc1cccc(C#Cc2ccccc2)n1,0.065 h (inactive),–,–,inactive
O=S(=O)(NCCNC/C=C/c1ccc(Br)cc1)c1cccc2cnccc12,-0.05 h (inactive),202 (active),7.62 [at 112 µM] (inactive),–
Cc1ccc(NC(=O)c2cccc(N(C)C)c2)cc1NC(=O)c1ccc(O)cc1,–,103 (inactive),3.78 [at 128.4 µM] (inactive),–
CC(C)(Sc1ccc(CCN(CCCCC2CCCCC2)C(=O)NC2CCCCC2)cc1)C(=O)O,-0.015 h (inactive),–,–,inactive
Cc1ccc(-c2nn(C(C)(C)C)c3ncnc(N)c23)cc1,–,82.2 (inactive),12.9 [at 177.7 µM] (inactive),–
CC(C)(C)NCC(O)COc1cccc2[nH]c(=O)[nH]c12 (stereo unspecified),-0.075 h (inactive),–,–,inactive
CCCCCCCC/C=C\CCCCCCCC(=O)NCCc1ccc(O)c(O)c1,0.16 h (inactive),98 (inactive),–,inactive
CCCCCCCC/C=C\CCCCCCCC(N)=O,–,102 (inactive),4.91 (inactive),–
COc1cc(/C=C(\C#N)C(N)=O)cc(CSc2nc3ccccc3s2)c1O,–,114 (inactive),9.44 [at 125.8 µM] (inactive),–
COc1ccc(CCN(C)CCc2ccc(OC)c(OC)c2)cc1OC,0.045 h (inactive),–,2.96 [at 139.1 µM] (inactive),inactive
CC(N)=NCc1cccc(CN)c1,-0.015 h (inactive),–,3.53 [at 282.1 µM] (inactive),–
COc1ccc(Br)cc1S(=O)(=O)NC(=O)/C=C/c1ccccc1Cc1ccc2ccccc2c1,–,–,–,inactive
O=C1Cc2c([nH]c3ccc(Br)cc23)-c2ccccc2N1,-0.835 h (active),–,–,inactive
CCCCCCCCCCCCC/C=C/[C@@H](O)[C@H](CO)NC(C)=O,–,95 (inactive),5.52 (inactive),–
CC(C)(C)c1cc(O)c(C(C)(C)C)cc1O,–,–,11.1 [at 224.9 µM] (inactive),–
CCCCCCCC/C=C\CCCCCCCC(=O)NCCO,0.02 h (inactive),–,–,inactive
CN(C)c1ccc(/C=C2\C(=O)Nc3ccccc32)cc1,-0.18 h (inactive),85.4 (inactive),5.59 [at 189.2 µM] (inactive),inactive
Oc1cc2c(cc1O)C(c1ccccc1)CNCC2 (stereo unspecified),0.125 h (inactive),–,–,inactive
